Assay results taken from PubChem BioAssay (NCI).
Compounds without any hit were thinned out: in the full panel of roughly 83,000, 20% have a hit.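 Step 1: grow cells in 96-well plates. Step 2: add test compound at a single concentration. Step 3: incubate 48 h. Step 4: record percent growth.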 Active and inactive are the calls of the source. The calls were made as follows: active = growth percent below 10; inactive = the rest.

Key:
Assay in all cases: NCI-60 one-dose screen, 48 h (100 = growth as untreated, 0 = no growth, -100 = all killed)
Details in all cases: 10 µM unless noted
[1] = test system: SR leukemia
[2] = test system: RPMI-8226 leukemia
[3] = test system: OVCAR-8 ovarian
[4] = test system: OVCAR-5 ovarian
[5] = test system: OVCAR-4 ovarian
[6] = test system: SK-OV-3 ovarian
[7] = test system: IGROV1 ovarian
[8] = test system: OVCAR-3 ovarian
[9] = test system: HS 578T breast
[10] = test system: NCI/ADR-RES ovarian
[11] = test system: T-47D breast
[12] = test system: BT-549 breast
[13] = test system: MDA-MB-435 melanoma
[14] = test system: SW-620 colon
[15] = test system: MCF7 breast
[16] = test system: HCT-116 colon
[17] = test system: HCC-2998 colon
[18] = test system: KM12 colon

Measured: growth

CC1(C)CC[C@]2(C(=O)NCCCCCCN(CCCN)CCCN)CC[C@]3(C)C(=CC[C@@H]4[C@@]5(C)CC[C@H](O)C(C)(C)[C@@H]5CC[C@]43C)[C@@H]2C1
inactive: [1] 87.2% | [2] 100% | [3] 99% | [4] 96.8% | [5] 109% | [6] 114% | [7] 101% | [8] 106% | [9] 110% | [10] 98.8% | [11] 98.6% | [12] 102% | [13] 105% | [14] 107% | [15] 93.4% | [16] 99.2% | [17] 103% | [18] 102%

Cc1ccc2c(n1)C(=O)C(Cl)=C(Nc1ccccc1C(=O)OC(C)(C)C)C2=O
inactive: [3] 66.8% | [4] 139% | [6] 105% | [7] 59.6% | [9] 84.1% | [10] 64.2% | [12] 38.6% | [13] 84.7% | [17] 92.3% | [18] 99.1%
active: [1] -30.8% | [2] -31.8% | [5] -45.3% | [8] -63.6% | [11] -25.2% | [14] -28.3% | [16] -84.6%

CCCc1cc2cc(-n3nc(CC)c4c3CC(C)(C)CC4=O)cc(NC3CCC(O)CC3)c2c(=O)[nH]1 (centres undefined)
inactive: [2] 12.4% | [3] 21.9% | [4] 35.2% | [5] 64.9% | [6] 27.2% | [7] 25.4% | [8] 46.7% | [9] 16.1% | [10] 39.9% | [11] 29.6% | [12] 38.7% | [14] 12.3% | [15] 17.7% | [18] 15.4%
active: [1] 0.947% | [13] 0.0389% | [16] 6.5% | [17] 8.95%

Cn1ncc2ncc(-c3ccc4ncc(C#N)c(N5CCc6cc(F)c(Cl)cc65)c4c3)cc21
active: [7] -9.7% | [9] -1.2% | [11] 5.2% | [15] 9.79%
inactive: [1] 22.3% | [2] 35.8% | [3] 38.8% | [4] 47% | [5] 26.1% | [6] 15% | [8] 29.8% | [10] 39.3% | [12] 37.4% | [13] 27.1% | [14] 54.4% | [16] 53.1% | [17] 46.4% | [18] 52.5%

Nc1ncc(-c2ccc3ncnc(NCc4ccccc4)c3c2)cn1
active: [7] -8.67%
inactive: [1] 42.2% | [2] 31.5% | [3] 54.3% | [4] 36.7% | [5] 57.8% | [6] 39.5% | [8] 45.9% | [9] 14.7% | [10] 69% | [11] 15% | [12] 34.5% | [13] 65.1% | [14] 73.7% | [15] 19.3% | [16] 66.5% | [17] 59.8% | [18] 72.1%

Cc1cc(Br)ccc1-n1cc(C#N)c(N)c1C(=O)c1ccc(Br)cc1
inactive: [1] 89.4% | [2] 106% | [3] 106% | [4] 114% | [5] 114% | [6] 109% | [7] 110% | [8] 115% | [9] 106% | [10] 103% | [11] 101% | [12] 89.8% | [13] 100% | [14] 117% | [15] 95.2% | [16] 88.6% | [17] 110% | [18] 107%

Cn1c(SCC(=O)c2ccc(Br)cc2)nc2ccccc2c1=O
inactive: [1] 89.6% | [2] 77.7% | [3] 96.8% | [4] 106% | [5] 81.8% | [6] 98.9% | [7] 90.5% | [8] 102% | [9] 102% | [10] 96.5% | [11] 78.4% | [12] 98.9% | [13] 103% | [14] 102% | [15] 51.7% | [16] 86.1% | [17] 108% | [18] 98.7%

Cc1cc(C)cc(NC2=C(Cl)C(=O)c3nc(C)ccc3C2=O)c1
inactive: [1] 41% | [3] 73.1% | [4] 92.7% | [6] 107% | [9] 11.1% | [10] 65.6% | [12] 66.6% | [17] 77.6% | [18] 76.8%
active: [2] -15.1% | [5] -5.74% | [7] -62.1% | [8] -0.41% | [11] -20% | [13] -78.8% | [14] -6.15% | [15] -44.4% | [16] 9.38%

CC1=C(C)C(=O)C(Nc2cccc(C)c2)=C(Br)C1=O
active: [11] 4.47%
inactive: [1] 69.3% | [2] 35.8% | [3] 95.7% | [4] 128% | [5] 69.3% | [6] 85.7% | [7] 84.5% | [8] 110% | [9] 96.1% | [10] 98.1% | [12] 106% | [13] 109% | [14] 107% | [15] 75.7% | [16] 76.9% | [17] 111% | [18] 105%

C#C[C@]1(O)CC[C@H]2[C@@H]3CC=C4c5sc(Nc6ccc(C)cn6)nc5CC[C@]4(C)[C@H]3CC[C@@]21C
active: [1] -15% | [2] -32% | [6] -44.8% | [9] -11.9% | [12] -12.7% | [13] -51.8% | [14] -53.1% | [15] -68.9% | [16] 5.1% | [18] -35.5%
inactive: [3] 25.3% | [4] 22.2% | [5] 42.8% | [7] 29.4% | [8] 34% | [10] 20.3% | [11] 18.9% | [17] 19.2%

CC1CCN(CC(=O)Nn2c(COc3ccccc3)nc3ccccc3c2=O)CC1
active: [13] 5.85%
inactive: [1] 30.5% | [2] 76.8% | [3] 98.5% | [4] 101% | [5] 94.9% | [6] 77% | [7] 73.1% | [8] 94.8% | [9] 86.1% | [10] 71.6% | [11] 67.8% | [12] 97.9% | [14] 57.2% | [15] 42.4% | [16] 81.9% | [17] 89.9% | [18] 45%

O=c1[nH][nH]c(-c2ccc(F)cc2)c1-c1nc2ccccc2s1
inactive: [1] 103% | [2] 97.4% | [3] 100% | [4] 95.9% | [5] 106% | [6] 88.6% | [7] 86.8% | [8] 108% | [9] 96.9% | [10] 86.8% | [11] 87.7% | [12] 98.8% | [13] 104% | [14] 105% | [15] 81.2% | [16] 93.2% | [17] 107% | [18] 105%

COc1cc2cc(Oc3ccc(NC(=O)c4cc(C(F)(F)F)cc(C(F)(F)F)c4)cc3)c(C)nc2cc1OCCN1CCOCC1
inactive: [1] 20.6% | [2] 24.6% | [3] 80.1% | [4] 95.7% | [5] 48.8% | [6] 87.5% | [7] 85.6% | [8] 78.9% | [9] 36.7% | [10] 62.4% | [11] 84.7% | [12] 71.4% | [13] 65.4% | [15] 26.4% | [16] 11.9% | [17] 113% | [18] 73.5%

O=S(=O)(NCCCNc1nccc(-c2[nH]c(-c3ccccc3)nc2-c2ccc(F)c(O)c2)n1)c1ccccc1
inactive: [1] 51.5% | [2] 48.9% | [3] 90.2% | [4] 155% | [5] 118% | [6] 121% | [7] 114% | [8] 138% | [9] 116% | [10] 108% | [11] 90.1% | [12] 112% | [13] 51% | [14] 133% | [15] 94.9% | [16] 77.9% | [17] 126% | [18] 98.8%

CC(Nc1ncnc2ccc(-c3cnc(N)nc3)cc12)c1ccccc1 (centres undefined)
active: [7] -13.4% | [9] 5.98%
inactive: [1] 15.1% | [2] 28.2% | [3] 48% | [4] 28.7% | [5] 39.7% | [6] 27.3% | [8] 43.8% | [10] 53% | [11] 12.2% | [12] 19.9% | [13] 50.4% | [14] 67.4% | [15] 18.5% | [16] 33% | [17] 43% | [18] 54.7%

Cc1ccc(-c2csc(N/N=C/c3cccs3)n2)cc1
inactive: [1] 56.1% | [2] 86.5% | [3] 93.6% | [4] 122% | [5] 59.6% | [6] 101% | [7] 86.3% | [8] 104% | [9] 105% | [10] 92.7% | [11] 72.6% | [12] 112% | [13] 98% | [14] 108% | [15] 70.8% | [16] 70% | [17] 115% | [18] 90.8%

Cn1cc(-c2nnc(N)nc2-c2c[nH]c3ccc(F)cc23)c2cc(Br)ccc21
active: [1] 4.93% | [2] 5.9% | [9] 7.85% | [13] 3.84%
inactive: [3] 34.4% | [4] 68.3% | [5] 50.1% | [6] 33.7% | [7] 34.6% | [8] 10.7% | [10] 15.2% | [11] 29.4% | [12] 11.1% | [14] 20.4% | [15] 12.3% | [16] 14.9% | [17] 53.6% | [18] 22.5%
